Sampled rows, rich in hits. Any-hit rate of the full collection: about 6.3%.
NADH coupling = inhibitors of PK/LDH coupling enzymes, profiling panel, artefact control, biochemical, MLSMR library. AID 774, 2007. IC50, µM (series often up to 10 µM), for inactives: at the highest dose inhibition. coupled PK/LDH NADH assays, four targets. 0.02% of 65,000 active;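 active means single-dose screening hits from any of four coupled enzyme assays that gave an IC50 when retested across doses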;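 further: the DPM-DC format reads NADH fluorescence rather than 340 nm absorbance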
Autofluor 339 = intrinsic fluorescence of library compounds, ex339/em460 – biochemical, MLSMR library, data from DPM-DC assay, artefact control, profiling panel; compound autofluorescence, ex339/em460 nm, NADH buffer; active compounds read high; 1 = no-compound wells, NADH background; 5.5% of 65,000 active; fluorescence fold increase at 10 µM; AID 709, 2007;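 active means at 10 µM, mean starting fluorescence two-fold or more over control wells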;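 further: signal is the first read of a kinetic run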
Spn PMK inh = S. pneumoniae PMK inhibitors, primary screen, biochemical, mevalonate pathway, pilot trial included. phosphomevalonate kinase (Streptococcus pneumoniae D39). purified PMK, PK/LDH-coupled NADH absorbance 340 nm. inhibition, % at 10 µM. 0.49% of 65,000 active. AID 539, 2006;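 active means top-ranked compounds by inhibition in the single 10 µM screen, taking a fixed number of the strongest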;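 further: 0% = full reaction with DMSO carrier and 100% = background rate without enzyme reaction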
A340 absorber = compound light absorbance at 340 nm, profiling panel, artefact control, biochemical, MLSMR library, data from PS, PMK, MK assays; fold change at 10 µM; AID 708, 2007; 65,000 tested, under 10 active; compound absorbance at 340 nm, fold over control;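 active means at 10 µM dose, initial 340 nm absorbance at least 2 fold that of control wells; inactive means change under 2 fold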;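 further: initial absorbance extrapolated from kinetic A340 decline of NADH oxidation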
Spn MK inh = S. pneumoniae MK inhibitors, primary screen, biochemical, PK/LDH-coupled NADH absorbance. AID 555, 2006. inhibition, % at 10 µM. purified MK, PK/LDH-coupled NADH absorbance 340 nm. 0.48% of 65,000 active;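 active means ranked among the strongest by inhibition in the single 10 µM screen, a fixed top-ranked set picked for dose follow-up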
Spn DPM-DC inh = S. pneumoniae DPM-DC inhibitors, primary screen, biochemical, PK/LDH-coupled NADH fluorescence | diphosphomevalonate decarboxylase (Streptococcus pneumoniae D39) | purified DPM-DC | calls only at 10 µM | 0.49% of 65,000 active | AID 556, 2006;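 active means the 320 compounds with the highest percent inhibition in the single-dose primary screen, excluding strongly autofluorescent ones, cut at about 32% in these data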;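 further: kinetic rate of NADH fluorescence loss reporting ADP formed by the decarboxylase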
An asterisk follows results filed as active; i = inactive; / = no result given; + = active, no number.

SMILES	NADH coupling	Autofluor 339	Spn PMK inh	A340 absorber	Spn MK inh	Spn DPM-DC inh
CCOc1ccccc1Oc1c(C)oc2c(CN3CCN(C)CC3)c(O)ccc2c1=O	12.0%	3.93*	14.0	1.12	9.0	/
Cc1oc2cc(O)cc(O)c2c(=O)c1-c1ccc2c(c1)OCCCO2	3.0%	1.05	2.0	1.04	8.0	i
CCCc1nc(N2CCCC2)c(C#N)c2c1CCCC2	7.0%	2.06*	0.0	1.03	20.0	i
Cc1cccn2c(=O)c3cc(C(=O)N4CCc5ccccc5C4)n(C)c3nc12	8.0%	5.02*	10.0	1.06	5.0	/
CCOC(=O)CCc1c(C)c2ccc(OC(C)C(=O)OCC)c(C)c2oc1=O (stereo not drawn)	2.0%	3.77*	3.0	1.12	1.0	/
CC(C)Cn1c(N)c(C(=O)NCC2CCCO2)c2nc3ccccc3nc21 (stereo not drawn)	4.0%	2.11*	3.0	1.06	5.0	/
Cc1ccc(CNC(=O)c2cc3c(=O)n4ccccc4nc3n(Cc3ccco3)c2=N)cc1	7.0%	2.33*	6.0	1.01	8.0	/
C=CCC1(O)C(=O)N2C(=C1C(=O)N1CCOCC1)c1ccccc1CC2(C)C (stereo not drawn)	1.0%	1.1	0.0	1.09	3.0	i
COc1ccc(-c2cn3cccnc3n2)cc1NC(=O)c1ccc(Br)o1	8.0%	5.29*	14.0	1.1	1.0	/
COC(=O)c1ccc(N2C(=O)CC(Sc3n[nH]c(C)n3)C2=O)cc1 (stereo not drawn)	12.0%	0.99	12.0	1.01	11.0	i
O=C1c2ccccc2C(=O)N1CC1=CCS(=O)(=O)C1	7.0%	1.09	13.0	1.03	9.0	i
CC(=O)c1cc2cc(O)ccc2o1	10.0%	4.37*	11.0	1.12	8.0	/
CC1(C)Cc2c(C#N)c(N3CCOCC3)nc(Cc3ccccc3)c2CO1	5.0%	2.29*	6.0	1.04	3.0	/
c1ccc2c(c1)nc(Nc1ccc3c(c1)OCO3)c1nnnn12	3.0%	1.21	8.0	1.03	0.0	i
c1ccc2nc(N3CCOCC3)c(N3CCOCC3)nc2c1	7.0%	1.11	5.0	1.09	16.0	i
COc1ccc2c(c1)c1c(n2C(C)=O)C(OC(C)=O)=NCC1	4.0%	2.3*	7.0	1.01	4.0	/
COc1ccc(OC)c2c(C)cc(N3CCN(C(=O)c4ccc(F)cc4)CC3)nc12	6.0%	2.94*	4.0	1.07	3.0	i
COc1ccc(CN(C)CCc2ccccn2)cc1OC	9.0%	1.03	18.0	1	8.0	i
COc1cc(-n2c3nc4ccccc4nc3c3c(=O)n(Cc4ccco4)cnc32)cc(OC)c1OC	0.0%	1.09	0.0	1.02	0.0	i
COc1ccccc1N/C(N)=N/c1nc(CSc2ccc(C)cc2)cc(=O)[nH]1	8.0%	1.09	12.0	1.01	11.0	i
CCOc1ccc2nc(N3CCOCC3)nc(C)c2c1	5.0%	3.84*	4.0	1.06	5.0	/
Cc1cc2oc(=O)cc(C)c2c(=O)o1	10.0%	1.22	9.0	1.04	0.0	i
CC1(C)Cc2c(c(N3CCOCC3)nc3sc(-c4ccc(C(=O)O)o4)c(N)c23)CO1	8.0%	3.84*	9.0	1.26	7.0	/
O=C1CCC(C(=O)N(c2ccccc2)C2(C(=O)NC3CCCCC3)CCCCC2)N1 (stereo not drawn)	3.0%	1.1	6.0	1.02	3.0	i
CCC(=O)c1cc2c(cc1NC(=O)c1ccc(C)cc1)OCCO2	6.0%	3.14*	0.0	1.11	11.0	/
SMILES	NADH coupling	Autofluor 339	Spn PMK inh	A340 absorber	Spn MK inh	Spn DPM-DC inh
NC(=O)C1CCN(c2nc(-c3ccccc3)nc3c2oc2ccccc23)CC1	2.0%	2.15*	1.0	1.04	5.0	i
COC(=O)C1C(=O)c2c([nH]c(C(=O)OCC3CCCO3)c2C)CC1C (stereo not drawn)	2.0%	1.07	1.0	1.04	6.0	i
Clc1ccc(Cn2ncc3c(N4CCOCC4)ncnc32)cc1	4.0%	1.05	6.0	1	5.0	i
COc1ccc(-n2ccnc2SCC(=O)Nc2ccc(OC)cc2OC)cc1	8.0%	1.19	13.0	1.02	5.0	i
COc1cc(C(=O)Nc2ccc(-c3nc4cc(C)ccc4o3)c(O)c2)cc(OC)c1OC	2.0%	4.67*	3.0	1.18	0.0	/
Cc1cccc(-c2c3c(=O)n(C)c(=O)n(C)c3c3nnc4ccccc4n23)c1	7.0%	1.13	10.0	1.02	12.0	i
COc1ccc(N(Cc2cc3cc(OC)ccc3[nH]c2=O)C(=O)c2cccnc2)cc1	10.0%	2.7*	4.0	1.09	10.0	i
Cc1occc1-c1nnc(SCC(=O)Nc2ccccc2)n1C(C)c1ccccc1 (stereo not drawn)	3.0%	1.12	4.0	0.98	4.0	i
N=c1c(C(=O)NCc2ccccc2)cc2c(=O)n3ccccc3nc2n1Cc1ccco1	6.0%	1.85	0.0	1	0.0	i
Cc1nnc2sc(-c3ccc(NC(=O)c4cccnc4)cc3)nn12	10.0%	1.06	11.0	1.12	18.0	i
O=C(CNS(=O)(=O)c1ccccc1)NCc1ccccn1	3.0%	1.03	0.0	0.99	0.0	i
Nc1ccc(-c2nc3ccc(N)cc3o2)cc1	7.0%	2.14*	6.0	1.2	8.0	/
Cc1cc(C)c2oc(-c3ccc(Cl)c(NC(=O)c4ccc(C#N)cc4F)c3)nc2c1	7.0%	3.97*	5.0	1.14	9.0	/
O=C(COC(=O)c1cc(S(=O)(=O)N2CCOCC2)ccc1Cl)Nc1ccc2c(c1)OCO2	6.0%	1.02	12.0	0.97	5.0	i
COc1cc2nc(N3CCNCC3)nc(N)c2cc1OC	5.0%	3.96*	1.0	1.09	9.0	/
CC1=C(C(=O)OCC2CCCO2)C(c2ccncc2)C2=C(CCCC2=O)N1 (stereo not drawn)	18.0%	1.42	6.0	1.05	2.0	+
Cc1ccc(-c2cc(C(=O)Nc3cc(C)on3)c3ccccc3n2)c(C)c1	1.0%	1.18	3.0	1.03	1.0	i
CCN(CC)CCOC(=O)c1c(C)n(C)c2ccc(OC)cc12	2.0%	1.12	5.0	1.02	0.0	i
CCOC(=O)c1cc2c(=O)n3ccccc3nc2n(CC2CCCO2)c1=NC(C)=O (stereo not drawn)	9.0%	2.04*	12.0	1.02	10.0	i
COC(=O)CNC(=O)COC(=O)c1cc(Cl)cc(Cl)c1N	1.0%	3.37*	6.0	1.03	2.0	/
Cc1c(NC(=O)CCC(=O)N2CCCCC2)c(=O)n(-c2ccccc2)n1C	5.0%	1.09	4.0	1.02	10.0	i
CCN(CC)C(=O)C1CCCN(C/C=C/c2ccccc2)C1 (stereo not drawn)	20.0%	1.08	14.0	1.05	47.0*	i

Bioassay records from PubChem.
